Out of some 5,500 compounds screened, about 2,000 (36%) were called active. Another 18% or so got no clear call; they are omitted. The list shows a part of the results. A number with no mark means an inactive call. No stated cut-off is given here; in the data, active means normalized growth mostly below about 0.91 (no sharp cut-off); inconclusive means no clear call, values can overlap the other calls; inactive means mostly above about 0.92.
Assay: chemical genetic growth profiling, strain panel (AID 1159580);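 further: tested at 20 µM; growth read once vehicle control cultures reached saturation at 30 °C; 1 = growth at the plate median or of vehicle wells; lower values mean less growth of the strain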
Conditions: growth OD
[1] = S. cerevisiae deletion strains, locus YAL013W, strain DEP1, active compounds read low
[2] = S. cerevisiae deletion strains, locus YBR229C, strain ROT2, active compounds read low
[3] = S. cerevisiae deletion strains, locus YDL101C, strain DUN1, active compounds read low
[4] = S. cerevisiae deletion strains, locus YDR150W, strain NUM1, active compounds read low
[5] = S. cerevisiae deletion strains, locus YEL061C, strain CIN8, active compounds read low
[6] = S. cerevisiae deletion strains, locus YGR078C, strain PAC10, active compounds read low
[7] = S. cerevisiae deletion strains, locus YHR030C, strain SLT2, active compounds read low
[8] = S. cerevisiae deletion strains, locus YHR087W, strain rtc3, active compounds read low
[9] = S. cerevisiae deletion strains, locus YJL187C, strain SWE1, active compounds read low
[10] = S. cerevisiae deletion strains, locus YJR043C, strain POL32, active compounds read low
[11] = S. cerevisiae deletion strains, locus YJR075W, strain HOC1, active compounds read low
[12] = S. cerevisiae deletion strains, locus YKL190W, strain CNB1, active compounds read low
[13] = S. cerevisiae deletion strains, locus YLR039C, strain RIC1, active compounds read low
[14] = S. cerevisiae deletion strains, locus YLR058C, strain SHM2 (second series), active compounds read low
[15] = S. cerevisiae deletion strains, locus YLR085C, strain ARP6, active compounds read low
[16] = S. cerevisiae deletion strains, locus YLR262C, strain YPT6, active compounds read low
[17] = S. cerevisiae deletion strains, locus YML094W, strain GIM5, active compounds read low
[18] = S. cerevisiae deletion strains, locus YMR219W, strain ESC1, active compounds read low
[19] = S. cerevisiae deletion strains, locus YMR263W, strain SAP30, active compounds read low
[20] = S. cerevisiae deletion strains, locus YMR307W, strain GAS1, active compounds read low
[21] = S. cerevisiae deletion strains, locus YNL153C, strain GIM3, active compounds read low
[22] = S. cerevisiae deletion strains, locus YNL298W, strain CLA4 (second series), active compounds read low
[23] = S. cerevisiae deletion strains, locus YNL322C, strain KRE1, active compounds read low
[24] = S. cerevisiae deletion strains, locus YNR030W, strain Alg12, active compounds read low
[25] = S. cerevisiae deletion strains, locus YPL055C, strain LGE1, active compounds read low
[26] = S. cerevisiae deletion strains, locus YPL241C, strain CIN2, active compounds read low
[27] = S. cerevisiae deletion strains, locus YPR135W, strain CTF4, active compounds read low
[28] = S. cerevisiae strains, strain wild type, active compounds read low
[29] = S. cerevisiae deletion strains, locus YAL040C, strain CLN3, active compounds read low
[30] = S. cerevisiae deletion strains, locus YDR363W, strain ESC2, active compounds read low
[31] = S. cerevisiae deletion strains, locus YER002W, strain NOP16, active compounds read low
[32] = S. cerevisiae deletion strains, locus YNL175C, strain NOP13, active compounds read low
[33] = S. cerevisiae deletion strains, locus YNL197C, strain WHI3, active compounds read low
[34] = S. cerevisiae deletion strains, locus YNL224C, strain SQS1, active compounds read low
[35] = S. cerevisiae deletion strains, locus YOR083W, strain WHI5 (second series), active compounds read low
[36] = S. cerevisiae deletion strains, locus YNL128W, strain TEP1, active compounds read low
[37] = S. cerevisiae deletion strains, locus YOL006C, strain TOP1, active compounds read low

CN(C(=O)Nc1ccccc1)n1cnc2ccccc2c1=O
normalized growth [1]: 0.999
normalized growth [2]: 1.03
normalized growth [3]: 1
normalized growth (S. cerevisiae deletion strains, locus YDL134C, strain PPH21, active compounds read low): 1.03
normalized growth [4]: 0.917
normalized growth [5]: 1.02
normalized growth [6]: 1.01
normalized growth [7]: 1.01
normalized growth [8]: 0.994
normalized growth [9]: 1.01
normalized growth [10]: 0.998
normalized growth [11]: 1.04
normalized growth [12]: 1.01
normalized growth [13]: 1
normalized growth [14]: 1.02
normalized growth [15]: 1.04
normalized growth [16]: 1.01
normalized growth [17]: 1.03
normalized growth [18]: 1.01
normalized growth [19]: 0.994
normalized growth [20]: 0.98
normalized growth [21]: 1.01
normalized growth [22]: 1
normalized growth [23]: 1.01
normalized growth [24]: 1.01
normalized growth [25]: 1.05
normalized growth [26]: 1.02
normalized growth [27]: 1
normalized growth [28]: 1.01

CCCCCCC(C)(C)c1ccc([C@@H]2C[C@H](O)CC[C@H]2CCCO)c(O)c1
normalized growth [1]: 1.01
normalized growth [29]: 0.993
normalized growth [4]: 0.986
normalized growth [30]: 1.02
normalized growth [31]: 0.977
normalized growth [20]: 1.01
normalized growth [21]: 0.716 (active)
normalized growth [32]: 0.915
normalized growth [33]: 0.944
normalized growth [34]: 0.922
normalized growth [23]: 1.01
normalized growth [35]: 0.897
normalized growth [25]: 0.998

CCCCCN(CCCCC)C(=O)C(CCC(=O)O)NC(=O)c1ccc(Cl)c(Cl)c1 (configuration not stated)
normalized growth [1]: 1.01
normalized growth [29]: 1
normalized growth (S. cerevisiae deletion strains, locus YCL061C, strain MRC1 (second series), active compounds read low): 1
normalized growth [4]: 0.993
normalized growth [30]: 1.03
normalized growth [31]: 0.991
normalized growth [7]: 0.993
normalized growth (S. cerevisiae deletion strains, locus YHR079C, strain IRE1, active compounds read low): 0.986
normalized growth (S. cerevisiae deletion strains, locus YJL095W, strain BCK1, active compounds read low): 1.01
normalized growth (S. cerevisiae deletion strains, locus YJR066W, strain TOR1, active compounds read low): 0.97
normalized growth [11]: 1.02
normalized growth (S. cerevisiae deletion strains, locus YLR113W, strain HOG1, active compounds read low): 0.952
normalized growth [20]: 0.992
normalized growth [36]: 0.963
normalized growth [32]: 0.995
normalized growth (S. cerevisiae deletion strains, locus YNL183C, strain NPR1, active compounds read low): 0.949
normalized growth [33]: 0.986
normalized growth [34]: 0.985
normalized growth [35]: 0.95
normalized growth (S. cerevisiae deletion strains, locus YOR231W, strain MKK1, active compounds read low): 0.983
normalized growth [25]: 0.983
normalized growth (S. cerevisiae deletion strains, locus YPL256C, strain CLN2, active compounds read low): 0.987

COC(=O)c1cc([N+](=O)[O-])ccc1N1CCOCC1
normalized growth [1]: 1.01
normalized growth [2]: 1
normalized growth [3]: 1.01
normalized growth [4]: 0.98
normalized growth [5]: 1.01
normalized growth [6]: 1.01
normalized growth [7]: 1.09
normalized growth [8]: 1.02
normalized growth [9]: 1
normalized growth [10]: 0.991
normalized growth [11]: 0.988
normalized growth [12]: 1.01
normalized growth [13]: 1.02
normalized growth [14]: 1
normalized growth [15]: 1.06
normalized growth [16]: 1.01
normalized growth [17]: 1.03
normalized growth [18]: 1
normalized growth [19]: 1
normalized growth [20]: 1.06
normalized growth [21]: 0.995
normalized growth [22]: 1.05
normalized growth [23]: 0.993
normalized growth [24]: 1.03
normalized growth [37]: 1.06
normalized growth [25]: 1.02
normalized growth [26]: 1.06
normalized growth [27]: 1.04
normalized growth [28]: 1.01

COc1cc([N+](=O)[O-])ccc1N1CCCC1
normalized growth [1]: 0.898 (active)
normalized growth [2]: 0.941
normalized growth [3]: 0.882 (active)
normalized growth [4]: 0.898
normalized growth [5]: 0.912
normalized growth [6]: 0.882 (active)
normalized growth [7]: 0.302 (active)
normalized growth [8]: 0.979
normalized growth [9]: 0.902 (active)
normalized growth [10]: 0.951
normalized growth [11]: 0.933
normalized growth [13]: 0.554 (active)
normalized growth [14]: 0.929 (active)
normalized growth [15]: 0.605 (active)
normalized growth [16]: 0.661 (active)
normalized growth [17]: 0.865 (active)
normalized growth [18]: 0.934 (active)
normalized growth [19]: 0.928
normalized growth [20]: 0.445 (active)
normalized growth [36]: 0.931
normalized growth [21]: 0.913 (active)
normalized growth [22]: 0.775 (active)
normalized growth [23]: 0.916 (active)
normalized growth [24]: 0.862 (active)
normalized growth [37]: 0.522 (active)
normalized growth [25]: 0.946
normalized growth [26]: 0.858 (active)
normalized growth [27]: 0.512 (active)
normalized growth [28]: 0.867 (active)
